Inconclusive results are not listed. The source made the active and inactive calls.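 The calls were made as follows, unless noted: active = normalized viability below 100% at a tested concentration; inactive = the rest.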
Tests used:
[1] = growth inhibition of DIPG glioma cells, dose response, cell-based, JHH-DIPG-1, MIPE4.0, CellTiter-Glo, qHTS (AID 1347062; cut-off not given, nearly all actives have AC50 up to about 27 µM;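 as to AC50: cells exposed to compound for two days before readout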); settings: JHH-DIPG-1 viability, CellTiter-Glo ATP luminescence
[2] = growth inhibition of DIPG glioma cells, dose response, cell-based, SU-DIPG-IV, MIPE4.0, CellTiter-Glo, qHTS (AID 1347063; cut-off not given, nearly all actives have AC50 up to about 30 µM;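 also: compound exposure lasted 48 hours before the viability readout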); settings: SU-DIPG-IV viability, CellTiter-Glo ATP luminescence
[3] = SU-DIPG-VI glioma cell viability, MIPE4.0 library, CellTiter-Glo luminescence, qHTS (AID 1347066; cut-off not given, nearly all actives have AC50 up to about 30 µM;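 also: cells exposed to compound for 48 hours before readout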); settings: CellTiter-Glo ATP luminescence
[4] = growth inhibition of DIPG glioma cells, dose response, cell-based, SU-DIPG-XIII, MIPE4.0, CellTiter-Glo, qHTS (AID 1347061; cut-off not given, nearly all actives have AC50 up to about 37 µM;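 also: cells exposed to compound for 48 hours before readout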); settings: SU-DIPG-XIII viability, CellTiter-Glo ATP luminescence
[5] = growth inhibition of DIPG glioma cells, dose response, cell-based, SU-DIPG-XIII, MIPE5.0, CellTiter-Glo, qHTS (AID 1347064; cut-off not given, nearly all actives have AC50 up to about 23 µM;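 as to AC50: cells exposed to compound for 48 hours before the viability read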); settings: SU-DIPG-XIII viability, CellTiter-Glo ATP luminescence
[6] = SU-DIPG-XXV glioma cell viability, MIPE5.0 library, qHTS (AID 1347068; cut-off not given, nearly all actives have IC50 up to about 30 µM)
[7] = viability loss in pontine glioma line – cell-based, SU-DIPG-XXV, MIPE5.0, CellTiter-Glo, qHTS, dose response (AID 1347065; cut-off not given, nearly all actives have AC50 up to about 26 µM;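 also: cells exposed to compound for 48 hours before ATP readout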); settings: CellTiter-Glo ATP luminescence
[8] = JHH-DIPG-1 glioma cell viability, MIPE5.0 library, CellTiter-Glo luminescence, qHTS (AID 1347067; cut-off not given, nearly all actives have AC50 up to about 26 µM;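 also: cells exposed to compound for 48 hours before readout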); settings: JHH-DIPG-1 glioma viability, CellTiter-Glo ATP luminescence
[9] = sensitizers of A549 cells to miR-34 induction, primary screen, imaging, A549 dox-inducible miR-34, nuclei and caspase counts (AID 1347080;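 active = compounds whose cell count with miR-34 switched on is under 0.7 times the count with it off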); settings: A549 miR-34 inducible, Hoechst nuclei count, 48 h
[10] = survival rescue of mitochondrial mutant cells in low glucose, primary screen, MELAS cybrids, Rieske KO mouse fibroblasts, CellTiter-Glo (AID 1508586;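 active = mean z-score across replicates of 1.96 or higher in either the MELAS or the Rieske mutant cell line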;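 also: z relative to plate mean and SD of compound and empty wells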)
[11] = inhibitors of Cryptococcus chitosan production, flow cytometry, Cibacron Brilliant Red staining (AID 1347148; call rule not given here;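 also: compound exposure lasted three days at 37 degrees C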); settings: Cryptococcus neoformans chitosan, stronger effect = lower value; at 10 µM unless noted
[12] = ovarian cancer cell viability with rucaparib, profiling panel, oncology-focused library, rucaparib conditional (AID 1508598); settings: patient-derived ovarian cancer cells, CellTiter-Glo viability, 144 h, stronger effect = lower value
[13] = measured here: relative caspase fold change +Dox/-Dox
[14] = measured here: total cells with miR-34 induction, stronger effect = lower value
[15] = measured here: total cells without miR-34 induction
[16] = MELAS cybrid survival, CellTiter-Glo 48 h, stronger effect = higher value
[17] = Rieske KO mouse fibroblast survival, CellTiter-Glo 72 h
[18] = stronger effect = lower value, cell number ratio, induced over uninduced

CCC(=O)OC1CCC2C3CCC4=CC(=O)CC[C@@]4(C)C3CC[C@]12C (stereo partly specified)
inactive: outcome [1] | outcome [2] | outcome [3]

CC(C)N[C@@H]1CCn2c(=O)[nH]c3cccc(c32)[C@H]1O
active: AC50 [4] 7430 nM | AC50 [1] 14800 nM | AC50 [2] 743 nM | AC50 [3] 23500 nM

CC(C)(O)C(=O)Nc1ccc([N+](=O)[O-])c(C(F)(F)F)c1
active: AC50 [4] 11800 nM
inactive: outcome [5] | outcome [3] | outcome [6]

C[C@@]12OC(=O)[C@]1([C@@H](O)[C@@H]1C=CCCC1)NC(=O)[C@@H]2CCCl
active: AC50 [4] 590 nM | AC50 [1] 41.8 nM | AC50 [2] 9.35 nM | AC50 [5] 14.8 nM | AC50 [7] 18.6 nM | AC50 [3] 23.5 nM | AC50 [8] 29.5 nM

COC[C@H]1OC(=O)c2coc3c2[C@@]1(C)C1=C(C3=O)[C@@H]2CC[C@H](O)[C@@]2(C)C[C@H]1OC(C)=O
inactive: outcome [6]
active: AC50 [4] 16600 nM | AC50 [2] 1180 nM | AC50 [5] 9340 nM | AC50 [7] 1660 nM | AC50 [3] 14800 nM | AC50 [8] 5900 nM

C[C@@H]1[C@H](O)[C@@H](C)C=CC=CCCC=CC=CC=CC=C[C@H](O[C@H]2O[C@@H](C)[C@H](O)[C@@H](N)[C@H]2O)CC2O[C@](O)(C[C@@H](O)[C@H](O)CC[C@@H](O)C[C@@H](O)C[C@@H](O)CC(=O)O[C@H]1C)C[C@H](O)[C@H]2C(=O)O
inactive: outcome [4] | outcome [1] | outcome [2] | outcome [3]

COC1(CS(=O)c2ccccc2)CCN(CCc2c[nH]c3ccc(F)cc23)CC1 (stereo unspecified)
inactive: outcome [4] | outcome [1] | outcome [2] | outcome [5] | outcome [3] | outcome [8] | outcome [6]

CC(C)N(CCNC(=O)CN1CCCC1=O)C(C)C
10600: cell count [9, 15]
inactive: outcome [4] | outcome [1] | outcome [2] | outcome [3] | fold change ([9]; stronger effect = lower value) 0.88 | z-score [10, 16] -0.352
0.862: fold change [9, 13]
0.7: z-score [10, 17]
9340: cell count [9, 14]

O=C(NCC1CCOCC1)c1cnc(Nc2ccc(Cl)cc2Cl)nc1C(F)(F)F
8790: cell count [9, 15]
inactive: outcome [4] | outcome [5] | outcome [7] | outcome [3] | outcome [8] | outcome [6] | fold change [9, 18] 0.931 | z-score [10, 16] -0.266
active: AC50 [1] 18700 nM | AC50 [2] 10500 nM
-0.797: z-score [10, 17]
8190: cell count [9, 14]
1.15: fold change [9, 13]

C[C@H]([C@H](O)CCC(C)(C)O)[C@H]1CC[C@@]2(O)C3=CC(=O)[C@@H]4C[C@@H](O)[C@@H](O)C[C@]4(C)[C@H]3CC[C@]12C
inactive: outcome [4] | outcome [1] | outcome [2] | outcome [3]

CCOC(=O)c1c(/C(C#N)=C\N)c2ccc(Cl)c(Cl)c2n1C
inactive: outcome [4] | outcome [1] | outcome [5] | outcome [3] | outcome [8] | outcome [6]

CC1=C(CC/C(C)=C/CCC2=CCC(C3=CC(=O)OC3O)OC2O)C(C)(C)CCC1 (stereo unspecified)
inactive: outcome [4] | outcome [1] | outcome [2] | outcome [3] | fold fluorescence [11] 4.39 [at 120 µM]

Cc1c(N)nc([C@H](CC(N)=O)NC[C@@H](N)C(N)=O)nc1C(=O)N[C@H](C(=O)N[C@@H](C)[C@H](O)[C@@H](C)C(=O)N[C@@H](C(=O)NCCc1nc(-c2nc(C(=O)NCCC[S+](C)C)cs2)cs1)[C@@H](C)O)C(O[C@H]1O[C@H](CO)[C@H](O)[C@@H](O)[C@H]1O[C@H]1O[C@H](CO)[C@@H](O)[C@H](OC(N)=O)[C@@H]1O)c1cnc[nH]1 (stereo partly specified)
active: AC50 [2] 1870 nM | viability ([12]; at 0.00122 µM, OCI-P5x cells, without rucaparib) 97.2% | viability ([12]; at 0.00488 µM, OCI-P5x cells, with rucaparib 20 µM, 100% = cells with rucaparib alone) 96% | viability ([12]; at 0.00488 µM, OCI-P5x cells, without rucaparib) 94.3% | viability ([12]; at 0.0195 µM, OCI-C5x cells, without rucaparib) 90.7% | viability ([12]; at 0.0195 µM, OCI-P5x cells, with rucaparib 20 µM, 100% = cells with rucaparib alone) 88.2% | viability ([12]; at 0.0195 µM, OCI-P5x cells, without rucaparib) 84.4% | viability ([12]; at 0.0781 µM, OCI-C5x cells, without rucaparib) 95% | viability ([12]; at 0.0781 µM, OCI-P5x cells, with rucaparib 20 µM, 100% = cells with rucaparib alone) 94.6% | viability ([12]; at 0.0781 µM, OCI-P5x cells, without rucaparib) 85.9% | viability ([12]; at 0.313 µM, OCI-C5x cells, with rucaparib 10 µM, 100% = cells with rucaparib alone) 86.7% | viability ([12]; at 0.313 µM, OCI-C5x cells, without rucaparib) 84.5% | viability ([12]; at 0.313 µM, OCI-P5x cells, with rucaparib 20 µM, 100% = cells with rucaparib alone) 76.8% | viability ([12]; at 0.313 µM, OCI-P5x cells, without rucaparib) 57.6% | viability ([12]; at 1.25 µM, OCI-C5x cells, with rucaparib 10 µM, 100% = cells with rucaparib alone) 74.8% | viability ([12]; at 1.25 µM, OCI-C5x cells, without rucaparib) 69.9% | viability ([12]; at 1.25 µM, OCI-P5x cells, with rucaparib 20 µM, 100% = cells with rucaparib alone) 62.8% | viability ([12]; at 1.25 µM, OCI-P5x cells, without rucaparib) 39.3% | viability ([12]; at 5 µM, OCI-C5x cells, with rucaparib 10 µM, 100% = cells with rucaparib alone) 53.8% | viability ([12]; at 5 µM, OCI-C5x cells, without rucaparib) 47.2% | viability ([12]; at 5 µM, OCI-P5x cells, with rucaparib 20 µM, 100% = cells with rucaparib alone) 39.6% | viability ([12]; at 5 µM, OCI-P5x cells, without rucaparib) 21.3%
inactive: outcome [4] | outcome [1] | outcome [5] | outcome [3] | outcome [8] | outcome [6] | viability ([12]; at 0.000305 µM, OCI-C5x cells, with rucaparib 10 µM, 100% = cells with rucaparib alone) 106% | viability ([12]; at 0.000305 µM, OCI-C5x cells, without rucaparib) 102% | viability ([12]; at 0.000305 µM, OCI-P5x cells, with rucaparib 20 µM, 100% = cells with rucaparib alone) 109% | viability ([12]; at 0.000305 µM, OCI-P5x cells, without rucaparib) 102% | viability ([12]; at 0.00122 µM, OCI-C5x cells, with rucaparib 10 µM, 100% = cells with rucaparib alone) 109% | viability ([12]; at 0.00122 µM, OCI-C5x cells, without rucaparib) 107% | viability ([12]; at 0.00122 µM, OCI-P5x cells, with rucaparib 20 µM, 100% = cells with rucaparib alone) 106% | viability ([12]; at 0.00488 µM, OCI-C5x cells, with rucaparib 10 µM, 100% = cells with rucaparib alone) 120% | viability ([12]; at 0.00488 µM, OCI-C5x cells, without rucaparib) 100% | viability ([12]; at 0.0195 µM, OCI-C5x cells, with rucaparib 10 µM, 100% = cells with rucaparib alone) 104% | viability ([12]; at 0.0781 µM, OCI-C5x cells, with rucaparib 10 µM, 100% = cells with rucaparib alone) 103%

C1=C2CCCN[C@H]2[C@@H]2C[C@H]1[C@H]1CCCCN1C2
10600: cell count [9, 15]
10000: cell count [9, 14]
0.546: z-score [10, 17]
1.03: fold change [9, 13]
inactive: outcome [4] | outcome [1] | outcome [2] | outcome [3] | fold change [9, 18] 0.948 | z-score [10, 16] -0.38

Cc1sc2c(c1C)C(c1ccc(Cl)cc1)=NC(CC(=O)Nc1ccc(O)cc1)c1nnc(C)n1-2 (stereo unspecified)
inactive: outcome [6] | fold change [9, 18] 0.898 | z-score [10, 16] -0.542
4940: cell count [9, 14]
-4.37: z-score [10, 17]
0.692: fold change [9, 13]
5500: cell count [9, 15]

From PubChem BioAssay
